RORg inh: blocks mouse ROR gamma transcriptional activity. P51450. Drosophila S2 Gal4-RORgamma UAS-luciferase reporter, 20 h. Potency, µM (doses to about 53.6 µM), for the others: at the highest dose activity change, negative = inhibition, usual class: inhibitors. 310,000 tested, 5.4% active; also: potency is read from the fitted curve at half-maximal effect; % is scaled to controls: 0 for no effect and ±100 for the full control effect; nearly all actives have a fitted effect of over 60% in size
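Drosophila S2 cells stably expressing Gal4-DBD/mouse RORγ fusion under metallothionein promoter plus UAS-luciferase; compound 1 h, then 700 uM CuSO4 induction for 20 h at ambient temperature; inhibition read as reduced luminescence.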
uPA surface inh: blocks generation of uPA at the cell surface | cell surface uPA generation assay, qHTS | Potency, µM (series often up to 38.3 µM), for inactives: top-dose activity change, negative = inhibition, usual class: inhibitors | 330,000 tested, 0.31% active; active = well fitted inhibition curve with a large enough effect; inconclusive = small, poorly fitted or top-dose-only effect; inactive = no such curve, though single readings can be large or run the other way; tested in mouse RAW 264.7 cells; also: potency is read from the fitted curve at half-maximal effect; % is scaled to controls: 0 for no effect and ±100 for the full control effect; nearly all actives have a fitted effect of over 55% in size
TRPV1 ag: agonists of human vanilloid receptor 1 (TRPV1); Q8NER1; activation, % at 8.33 µM; 320,000 tested, 0.19% active; TRPV1-expressing cells, Fluo-8 calcium influx, agonist mode; in the data active = activation above about 80%; inconclusive = between about 30% and that limit; also: 0% is about no effect
Target sequence (Q8NER1 whole entry, looked up): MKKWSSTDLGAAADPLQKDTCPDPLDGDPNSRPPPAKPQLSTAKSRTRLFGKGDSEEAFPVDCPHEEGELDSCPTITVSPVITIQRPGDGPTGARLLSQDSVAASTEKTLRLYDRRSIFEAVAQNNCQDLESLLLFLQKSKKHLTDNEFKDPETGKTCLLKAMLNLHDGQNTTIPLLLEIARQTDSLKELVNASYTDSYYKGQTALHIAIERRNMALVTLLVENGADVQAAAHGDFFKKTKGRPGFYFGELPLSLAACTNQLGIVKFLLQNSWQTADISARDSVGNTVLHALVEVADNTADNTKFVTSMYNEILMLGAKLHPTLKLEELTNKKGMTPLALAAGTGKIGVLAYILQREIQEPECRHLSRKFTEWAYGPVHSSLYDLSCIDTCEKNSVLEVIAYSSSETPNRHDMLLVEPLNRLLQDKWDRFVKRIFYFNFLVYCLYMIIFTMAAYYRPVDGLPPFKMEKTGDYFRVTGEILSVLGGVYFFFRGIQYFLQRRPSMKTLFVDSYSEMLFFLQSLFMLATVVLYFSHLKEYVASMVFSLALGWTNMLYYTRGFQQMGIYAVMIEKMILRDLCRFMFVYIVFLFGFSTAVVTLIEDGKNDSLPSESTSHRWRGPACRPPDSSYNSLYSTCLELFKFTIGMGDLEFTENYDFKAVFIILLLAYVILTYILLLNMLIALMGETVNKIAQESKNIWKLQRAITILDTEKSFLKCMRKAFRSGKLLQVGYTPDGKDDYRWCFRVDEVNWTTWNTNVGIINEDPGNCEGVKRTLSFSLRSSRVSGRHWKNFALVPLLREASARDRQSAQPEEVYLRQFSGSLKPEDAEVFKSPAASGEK
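Fluo-8 calcium influx in TRPV1-expressing cells, kinetic read (ex 480/em 520 nm). Compound added and read 3 min for agonist activity, followed by capsaicin at EC20 final and 2 min further read for enhancement.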
TRPV1 PAM: enhances activation of the human vanilloid receptor TRPV1; 320,000 tested, 0.02% active; TRPV1-expressing cells, Fluo-8 calcium influx, capsaicin EC20 potentiation; AID 540277; potentiation, % at 8.33 µM; Q8NER1; in the data active = potentiation above about 80%; inconclusive = between about 30% and that limit; also: 0% is about no effect
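Cells expressing TRPV1 were dye-loaded with Fluo-8 and read kinetically: 10 s baseline, 3 min after compound (agonist portion), then 2 min after EC20 capsaicin (allosteric enhancer portion). Calcium-bound dye fluorescence at 480/520 nm.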
VP16 counter: counter-screen for ROR gamma inhibitors: Gal4-VP16 reporter; Drosophila S2 Gal4-VP16 UAS-luciferase, luminescence, 20 h; AID 2546; Potency, µM (titrated, usually from 53.6 µM), inactives show top-dose activity, negative = inhibition, actives largely listed as inhibitors; 310,000 tested, 3.5% active;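 also: Gal4-VP16 expression switched on by copper sulfate through the metallothionein promoter; potency is read from the fitted curve at half-maximal effect; % is scaled to controls: 0 for no effect and ±100 for the full control effect; nearly all actives have a fitted effect of over 50% in size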
* hit, by the source's call; [ ] = another dose, or the depositor's remark. An excerpt weighted towards active compounds, which were near 5.8% of everything screened. Unless noted, calls follow the shape of the dose curve; as a rule, active = well fitted curve in the direction sought with a large enough effect; inconclusive = small, poorly fitted or top-dose-only effect, or another doubt; inactive = no such curve, though single readings can be large; an effect the other way counts as inactive or inconclusive.

`COc1ccc(-c2n[nH]c(=S)n2Cc2ccccc2)cc1OC` gave RORg inh 11µM*, uPA surface inh -1%, TRPV1 ag -1, TRPV1 PAM 1 and VP16 counter inconclusive.
`Cc1nc2c(c(C)nn2-c2ccccc2)c(C)c1CCC(=O)NCCCOC(C)C` gave RORg inh -6%, uPA surface inh 1%, TRPV1 ag 23, TRPV1 PAM -10 and VP16 counter -11%.
O=C(Nc1cccc2cccnc12)c1ccccc1 was read as TRPV1 ag 7 and TRPV1 PAM 21.
For Cc1ccc(NC(=O)c2cc3nc(C)cc(C)n3n2)cc1 the results were RORg inh 6.3µM*, TRPV1 ag 4, TRPV1 PAM -1 and VP16 counter 10µM*.
CC1(C)CCC[C@@](C)([C@H]2CC[C@]3(C)[C@@H]2[C@H](O)C[C@@H]2[C@@]4(C)CC[C@H](O)C(C)(C)[C@@H]4[C@@H](O)C[C@]23C)O1 was read as RORg inh inconclusive and VP16 counter -11%.
Screening C/C(=N\Nc1ncc(Cl)cc1Cl)c1ccc(N2CCOCC2)cc1 returned RORg inh 5µM*, uPA surface inh 4%, TRPV1 ag 8, TRPV1 PAM -9 and VP16 counter inconclusive.
O=C(CN(C(=O)c1csnn1)c1cccc(C(F)(F)F)c1)NCc1ccc(F)cc1 was read as RORg inh inconclusive, uPA surface inh -3%, TRPV1 ag 2, TRPV1 PAM -6 and VP16 counter -17%.
`CCCC(=O)NC(=S)Nc1cccc(Cl)c1N1CCCC1` gave RORg inh 1.3µM*, uPA surface inh 2%, TRPV1 ag 25, TRPV1 PAM -11 and VP16 counter 7.1µM*.
`CCOC(=O)c1c(C)[nH]c(C(=O)OCC(=O)N(CC(C)C)c2c(N)n(Cc3ccccc3)c(=O)[nH]c2=O)c1C` gave uPA surface inh 3%, TRPV1 ag -2 and TRPV1 PAM 10.
For O=C1[C@H]2[C@@H](/C=C/c3ccccc3)N3C(=O)CN(Cc4ccccn4)C(=O)[C@@]3(Cc3ccccc3)[C@H]2C(=O)N1c1ccccc1 the results were RORg inh -17%, uPA surface inh 0%, TRPV1 ag -2, TRPV1 PAM -14 and VP16 counter 0%.
`COc1ccccc1-c1nnc(NC(=O)CCS(=O)(=O)c2ccccc2)o1` gave RORg inh 10µM*, uPA surface inh inconclusive, TRPV1 ag 4, TRPV1 PAM 0 and VP16 counter 10µM*.
`Cn1c(=O)c2c(nc(NCc3ccco3)n2C)n(C)c1=O` gave RORg inh -1%, uPA surface inh 0%, TRPV1 ag 2, TRPV1 PAM 3 and VP16 counter 8%.
Cn1nnnc1Sc1ncnc2scc(-c3cccc(C(F)(F)F)c3)c12 was read as uPA surface inh 8.9µM*.
C/C(=N\NC(=S)NCc1ccccc1)c1ccccc1 was read as RORg inh 3.5µM*, uPA surface inh 1%, TRPV1 ag 11, TRPV1 PAM 13 and VP16 counter 3.5µM*.
`CCCN(C(=O)c1cc2c(s1)CCC2)c1c(N)n(Cc2ccccc2)c(=O)[nH]c1=O` gave RORg inh 4%, uPA surface inh 9%, TRPV1 ag -2, TRPV1 PAM 11 and VP16 counter -7%.
Screening O=C(CN1C(=O)c2ccccc2S1(=O)=O)NCc1ccccc1Cl returned RORg inh 26%, uPA surface inh 0%, TRPV1 ag 0, TRPV1 PAM -4 and VP16 counter 1%.
For C=Cc1ccc(Cn2c(=O)n(C)c(=O)c3sccc32)cc1 the results were RORg inh inconclusive, uPA surface inh -11%, TRPV1 ag 1, TRPV1 PAM -4 and VP16 counter inconclusive.
Screening C=CCC1C=CC(Oc2ccc(OC)cc2)C(CO)O1 (configuration not stated) returned RORg inh 0%[10 µM] and VP16 counter -6%[10 µM].
Screening O=C(O)c1ccc(/C=N/NC(=S)NC2CCCCC2)cc1 returned RORg inh -23%, uPA surface inh -5%, TRPV1 ag -1, TRPV1 PAM 1 and VP16 counter 10%.
